# Source: PubChem
# VCAM1 pot = TNF alpha stimulated VCAM1 expression potentiation; AID 808; 0.19% of 93,000 active; activation, % at 2 µM; HUVEC TNFa-stimulated VCAM-1 immunofluorescence, high-content imaging; scaled per plate to unstimulated/TNFa-only wells;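 active = activation above the screen mean plus 3 SD, with well images confirming the hit on visual review, cut at about 28% in these data, passing the limit was not always enough; inconclusive = activation above that limit but images do not confirm it; inactive = activation not above that limit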;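 note: signal is the number of cytoplasmic VCAM-1 stained grains per positive cell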
# VCAM1 pot conf = enhancers of VCAM1 induction in HUVEC – imaging, triplicate retest, confirmation; activation, % at 2 µM; 230 tested, under 10 active; HUVEC TNFa-stimulated VCAM-1 immunofluorescence imaging; shares compounds with VCAM1 pot;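 active = activation above 30% in triplicate retests at 2 µM, then confirmed by visual review of the well images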
# A number is an active result; – = inactive; ? = inconclusive. The sample as a whole holds a higher share of hits than the screen did.
SMILES,VCAM1 pot,others
CCN1CCCC1CNC(=O)Cn1cnc2sc(C)c(S(=O)(=O)N3CCC(C)CC3)c2c1=O (stereo not given),48.1,VCAM1 pot conf=–
C/C=C(\C)CN1CCN(c2ccc(C)cc2)CC1,–,
CC(=O)c1c(N2CCC(C(N)=O)CC2)nc(=S)n(-c2ccccc2)c1C,–,
Cc1cc2nc(-c3ccc(NC(=O)C(C)C)cc3)oc2cc1C,58.0,VCAM1 pot conf=–
Cc1ncoc1C(=O)Nc1nccs1,–,
C/C(NC(=O)c1cccs1)=C1\C(=O)C[C@@H]2[C@H]1C2(C)C,–,
CCCCN(CCCNC(=O)c1c(C)cc(=O)oc1C)c1ccccc1,39.5,VCAM1 pot conf=–
COc1ccccc1C(=O)N/C(=C/c1ccc(Br)cc1)C(=O)NCC(=O)O,–,
CC(Oc1ccc(Cl)cc1Cl)C(=O)Nc1ccc2oc(-c3ccncc3)nc2c1 (stereo not given),–,
CC1Cc2ccccc2N1C(=O)COc1nc2ccccc2nc1N1CCOCC1 (stereo not given),–,
CC(CO)Nc1nc(SCc2ccccc2)nc2sc3c(c12)CCC3 (stereo not given),–,
O=C(CSc1nnc(-c2ccccc2O)o1)N1CCc2ccccc2C1,32,VCAM1 pot conf=–
Cc1nc(NCc2ccccc2)[nH]c(=O)c1CCC(C)C,?,VCAM1 pot conf=–
COC(=O)COc1ccc(S(=O)(=O)Nc2ccc(NC(C)=O)cc2)cc1C,–,
CCOc1ccc2nc(SCC(=O)NC(=O)NCc3ccco3)[nH]c2c1,–,
CCN1C(=O)C(CC(=O)Nc2ccc(Br)cc2)N(CCCc2ccccc2)C1=S (stereo not given),–,
CN(C)CCCN1C(=O)C(=O)/C(=C(/O)c2ccc3c(c2)OCO3)C1c1ccccn1 (stereo not given),–,
O=C(NN1C(=O)c2ccccc2NC1c1ccccn1)c1ccc(Br)cc1 (stereo not given),–,
CC(C(=O)Nc1ccccc1Sc1ccccc1)N(c1ccccc1)S(C)(=O)=O (stereo not given),–,
COc1ccc(S(=O)(=O)N2CCC(C(=O)Nc3ccc(OC)c(OC)c3)CC2)cc1C,–,
Cn1ccnc1C(=O)c1cc(=O)c2ccccc2o1,–,
CCOc1ccc(C(=O)C2CCN(CC(=O)Nc3ccccc3N3CCOCC3)CC2)cc1,–,
CCn1nccc1C(=O)Nc1nccs1,?,VCAM1 pot conf=–
C/C=C/c1ccc(OCCn2cncn2)c(OC)c1,–,
CCOC(=O)c1cnn(-c2ccccc2)c1-n1cccc1C(=O)C(=O)Nc1ccc(OC)cc1,–,
SMILES,VCAM1 pot,others
O=C(c1ccc2c(c1)[nH]c(=S)n1c3ccccc3nc21)N1CCN(c2ncccn2)CC1,–,
O=C(NCc1ccco1)c1ccc(CS(=O)(=O)Cc2ccc(Cl)cc2)o1,–,
Cn1c(SCCCC(=O)c2ccc(Br)cc2)nnc1-c1ccncc1,–,
Cc1ccc(OCCNS(=O)(=O)c2cccs2)cc1,–,
O=C(NC1CCSC1=O)c1cccc(C(=O)NC2CCSC2=O)c1 (stereo not given),–,
COc1ccccc1NS(=O)(=O)CC12CCC(CC1=O)C2(C)C (stereo not given),–,
COC(=O)CSC(C(=O)Nc1ccc(C)c(C)c1)c1ccccc1 (stereo not given),–,
CNc1nc(NC)nc(-n2c(C(F)(F)F)nc3ccccc32)n1,–,
CCn1c(SCC(=O)N2CCN(c3ccccc3)CC2)nnc1-c1c[nH]c2ccccc12,–,
c1ccc(OCCOCCSc2ncccn2)cc1,–,
CCN(C1CCCCC1)S(=O)(=O)c1cn(C)c(=O)n(C)c1=O,–,
COc1cccc(CNC(=O)C2CCN(S(=O)(=O)c3ccc4c(c3)CCC(=O)N4)CC2)c1,–,
CCC(CC)c1nnc(NC(=O)c2nc3nc(C)cc(C)n3n2)s1,–,
CC(C)(C)c1ccc(OCC(=O)N2CCN(C=O)CC2)cc1,68.9,VCAM1 pot conf=–
O=C(NCCc1ccccc1F)[C@@H]1CSC2c3ccccc3C(=O)N21 (stereo not given in full),–,
Cc1cccc(C(=O)Nc2ccccc2C(=O)OCc2c(C)noc2C)c1,–,
CCOC(=O)c1nnn(CC(=O)N2N=C(c3ccccc3)CC2c2ccccc2)c1C(=O)OCC (stereo not given),–,
CC1CCCC(NC(=S)Nc2ccc(SC(F)F)cc2)C1C (stereo not given),–,
COCCn1c(C23CC4CC(CC(C4)C2)C3)n[nH]c1=S,–,
Cn1c(-c2ccc(C=O)s2)nc2ccccc21,–,
Cc1ccc(S(=O)(=O)NCCCNC(=O)c2ccccc2)cc1,–,
Cc1nn(-c2ccc(F)cc2)c(Cl)c1/C=C(\CCC(=O)O)c1nc2ccccc2s1,–,
COc1cccc(-c2cc(C(=O)Nc3cc(C)nn3-c3ccccc3)no2)c1,–,
COCCCn1c(-c2ccccc2)nc2ccccc2c1=O,30.8,VCAM1 pot conf=–
CN(C(=O)CSc1nc(N)nn1-c1ccccc1)c1ccccc1,–,
SMILES,VCAM1 pot,others
Cn1nc(-c2ccc(C(=O)N3CCN(c4ccccc4)CC3)cc2)c2ccccc2c1=O,–,
CCc1ccc(NC(=O)Cn2c(=O)n(CCCC(=O)NCc3ccco3)c(=O)c3ccccc32)cc1,?,VCAM1 pot conf=–
COc1ccc2c(c1)c1c(n2C(C)=O)C(OC(C)=O)=NCC1,–,
CCCc1ccc(-c2cc(NC(=O)CSc3n[nH]c(N)n3)n(-c3ccccc3)n2)cc1,–,
O=C1O/C(=C/C(=O)N2CCOCC2)c2ccccc21,–,
CCOC(=O)c1cccc(NC(=O)C(C)N2C(=O)c3ccccc3C2=O)c1 (stereo not given),36,VCAM1 pot conf=–
COc1ccc(CN(C)C2CCCCC2)c(C)c1C,–,
O=C(Nc1ccc(Cl)cn1)C1CCCN1S(=O)(=O)c1cccc2ccccc12 (stereo not given),31.2,VCAM1 pot conf=–
O=C(CCCSc1nc2ccccc2s1)NC1=NCCS1,–,
CSc1nnc(-c2ccc(NC(=O)CCc3ccccc3)cc2)n1C,?,VCAM1 pot conf=–
CC1CC1C(=O)OCC(=O)NC(=O)NCc1ccco1 (stereo not given),–,
CC1CCc2c(sc3ncnc(N4CCN(S(=O)(=O)c5cccc6nonc56)CC4)c23)C1 (stereo not given),–,
CC1(C)CC(=O)c2cnc(N3CCc4ccccc4C3)nc2C1,–,
CC(C)CN1C(=O)c2ccc(C(=O)Nc3nccs3)cc2C1=O,–,
O=C(CN1C(=O)NC2(CCCCCCC2)C1=O)N1CCOCC1,–,
CC1(C)Cc2c(cnn2-c2ccccc2)C(=O)/C1=N\NC(=O)c1ccccc1,33.5,VCAM1 pot conf=–
C=C(C)CSc1nc(N)c2c(C)c(C)sc2n1,–,
CCN(c1ccccc1)S(=O)(=O)c1ccc(F)cc1C,–,
COCCOC(=O)C1=C(C)OC(N)=C(C#N)C1c1ccc2c(c1)OCO2 (stereo not given),?,VCAM1 pot conf=–
O=C(Nc1ccc(N2CCOCC2)c(Cl)c1)c1cccnc1,55.8,VCAM1 pot conf=–
CCCN(CCC)C(=O)CSc1nc2ccccc2c(=O)n1C1CCCC1,63,VCAM1 pot conf=–
CCCn1c(=N)n(CCOCCOCCn2c(=N)n(CCC)c3ccccc32)c2ccccc21,–,
CCOC(=O)c1nnc2c(Br)c(-c3ccccc3)nn2c1C,–,
COCCCn1c(SCC(=O)NCc2ccccc2)nc2ccccc2c1=O,–,
N#Cc1ccccc1CSc1nc(N2CCCCC2)nc(N2CCCCC2)n1,–,
CCN(Cc1ccccc1)C(=O)Cn1c(=O)n(CC(=O)NCc2ccco2)c(=O)c2sccc21,–,
COc1ccc(/C=N/n2c(-c3ccco3)nc3ccccc3c2=O)cc1,–,
CN(C)NC1CCS(=O)(=O)C1 (stereo not given),–,
C/C(Cl)=C/CN1C(=O)C2C3C=CC(C3)C2C1=O (stereo not given),–,
S=c1[nH]nc(COc2ccc3c(c2)OCO3)n1-c1ccccc1,–,
